Data published in PubChem BioAssay (NCATS).
Records with an inconclusive call do not appear. Unmarked numbers belong to inactive results. Active and inactive are the calls of the source. Calls follow the shape of the dose curve; as a rule, active = well fitted activation curve with a large enough effect in the main read-out, with a control signal flat (not every such curve was filed as active); inconclusive = small, poorly fitted or top-dose-only effect, or effect the other way, or a change in a side signal; inactive = flat fitted curve, though single readings scatter.

Target: 3',5'-cyclic-AMP phosphodiesterase 4B (Homo sapiens) (UniProt Q07343)
Sequence (Q07343 whole entry, looked up): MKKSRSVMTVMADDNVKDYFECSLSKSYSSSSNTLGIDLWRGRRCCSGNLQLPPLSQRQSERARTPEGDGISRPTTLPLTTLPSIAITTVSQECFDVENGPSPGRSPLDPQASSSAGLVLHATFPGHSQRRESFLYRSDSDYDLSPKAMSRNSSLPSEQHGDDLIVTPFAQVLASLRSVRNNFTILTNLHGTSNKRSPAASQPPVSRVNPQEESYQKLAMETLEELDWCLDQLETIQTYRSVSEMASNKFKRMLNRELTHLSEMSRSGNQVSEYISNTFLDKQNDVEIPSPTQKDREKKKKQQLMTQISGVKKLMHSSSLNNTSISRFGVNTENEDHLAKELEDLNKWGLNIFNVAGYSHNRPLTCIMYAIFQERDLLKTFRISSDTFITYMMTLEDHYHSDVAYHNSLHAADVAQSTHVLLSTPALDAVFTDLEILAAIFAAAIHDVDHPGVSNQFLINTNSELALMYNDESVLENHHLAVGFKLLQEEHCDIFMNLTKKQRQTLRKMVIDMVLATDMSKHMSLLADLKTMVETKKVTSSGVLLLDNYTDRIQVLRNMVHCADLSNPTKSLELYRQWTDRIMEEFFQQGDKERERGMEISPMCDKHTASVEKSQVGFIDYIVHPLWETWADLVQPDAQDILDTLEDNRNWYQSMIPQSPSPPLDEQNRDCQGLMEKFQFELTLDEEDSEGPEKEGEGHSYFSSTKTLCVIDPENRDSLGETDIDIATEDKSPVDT
Assay: qHTS Assay for Inhibitors of PDE-IV (AID 607); also: % of control where 0% means no effect
Conditions: HEK293 ACTOne CNG channel cells, membrane potential fluorescence; series mostly up to 22.9 µM; activation (PDE inhibition): at the top concentration
Method in brief: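 The readout is membrane depolarisation from a cAMP-sensing CNG channel, detected with a potential dye at ex 535/em 590. Cells were HEK293-derived (endogenous PDE-IV) at 1000 cells/well, titrated up to 22.9 uM final.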

Q: For `CCN(CC)CCOC(=O)c1cc(Cl)c(N)cc1OC`, which “activation (PDE inhibition)” value is on record?
A: 10.1%

Q: Which “activation (PDE inhibition)” value does the source give for `Cc1ccc2c(c1)C(N1CCN(C)CC1)=Nc1cccnc1N2` here?
A: 0.202%

Q: `CCCc1c(-c2ccc(O)cc2)nn(-c2ccc(O)cc2)c1-c1ccc(O)cc1` was tested. Which Potency did it give?
A: inactive

Q: Which “activation (PDE inhibition)” value does the source give for `C=CCn1c(=O)c2c(nc(-c3ccc(S(=O)(=O)O)cc3)n2C)n(C)c1=O` here?
A: -1.43%

Q: How did the Potency turn out when `OC1(c2ccc(Cl)cc2)CCN(Cc2c[nH]c3ccccc23)CC1` was run?
A: inactive

Q: How did the “activation (PDE inhibition)” value turn out when `O=c1onc2n1-c1cc(Br)ccc1OC2` was run?
A: 14.6%

Q: Which “activation (PDE inhibition)” value does the source give for `CCN(c1nc(N)c(C(=O)N=C(N)N)nc1Cl)C(C)C` here?
A: 21.2%

Q: `NC(N)=NC(N)=Nc1cccc(Cl)c1` was tested. Which Potency did it give?
A: inactive

Q: How did the “activation (PDE inhibition)” value turn out when `N=C(N)c1ccc(N)cc1` was run?
A: -9.2%

Q: With `CC(N)=O` as the compound, how does the “activation (PDE inhibition)” value read?
A: -15%

Q: `O=[N+]([O-])c1cccc2cn[nH]c12` was tested. Which Potency did it give?
A: inactive

Q: `O=[N+]([O-])c1cccc2c(Br)[nH]nc12` was tested. Which “activation (PDE inhibition)” value did it give?
A: -21.1%

Q: How did the “activation (PDE inhibition)” value turn out when `Cc1nc(N=Nc2ccc(C(=O)O)cc2)c(COP(=O)(O)O)c(C=O)c1O` was run?
A: 4.54%

Q: Which Potency does the source give for `O=C(O)C1=CCNCC1` here?
A: inactive

Q: `CC(C)NC[C@H](O)COc1cccc2ccccc12` was tested. Which “activation (PDE inhibition)” value did it give?
A: -8.3%

Q: `NS(=O)(=O)c1cccc2c1c([N+](=O)[O-])cc1nc(O)c(O)nc12` was tested. Which Potency did it give?
A: inactive

Q: With `O=C(N[C@@H](Cc1ccccc1)C(=O)CCl)OCc1ccccc1` as the compound, how does the “activation (PDE inhibition)” value read?
A: 41.6%

Q: For `O=C(O)Cc1c[nH]c2ccc(O)cc12`, which “activation (PDE inhibition)” value is on record?
A: -12.1%

Q: Which Potency does the source give for `COc1ccc(-c2ccc(N)[n+](CCCC(=O)O)n2)cc1` here?
A: inactive

Q: With `CC(=O)NCCc1c[nH]c2ccc(O)cc12` as the compound, how does the “activation (PDE inhibition)” value read?
A: 0.877%

Q: `O=C(O)c1cc2cc(F)ccc2[nH]1` was tested. Which “activation (PDE inhibition)” value did it give?
A: 13.2%

Q: For `[Li+]`, which “activation (PDE inhibition)” value is on record?
A: 5.03%

Q: With `CCCCCCCCCCCCCCSCC(=O)O` as the compound, how does the “activation (PDE inhibition)” value read?
A: -6.05%

Q: For `NCCCCN=C(N)N`, which “activation (PDE inhibition)” value is on record?
A: 10.5%

Q: How did the “activation (PDE inhibition)” value turn out when `N[C@@H](Cc1c[nH]c2ccccc12)C(=O)O` was run?
A: 0.194%

Q: For `CC[N+](CC)(CC)CC(=O)Nc1c(C)cccc1C`, which “activation (PDE inhibition)” value is on record?
A: -11.4%

Q: For `C=CC[C@H](N)C(=O)O`, which “activation (PDE inhibition)” value is on record?
A: 4.57%

Q: How did the Potency turn out when `N=C(N)SCCc1cnc[nH]1` was run?
A: inactive

Q: For `CN[C@H](CC(=O)O)C(=O)O`, which Potency is on record?
A: inactive

Q: For `O=C(O)Cc1ccc(O)c(O)c1`, which “activation (PDE inhibition)” value is on record?
A: -1.37%

Q: How did the “activation (PDE inhibition)” value turn out when `CCCCCCCCCCCCCCC[C@H](O)[C@H](N)CO` was run?
A: 3.92%

Q: For `COc1ccc(CCN(C)CCc2ccc(OC)c(OC)c2)cc1OC`, which “activation (PDE inhibition)” value is on record?
A: -0.498%

Q: With `O=c1oc(Cl)c(Cl)c2ccccc12` as the compound, how does the “activation (PDE inhibition)” value read?
A: -12.7%

Q: With `Oc1cc(O)c2c(c1)O[C@H](c1ccc(O)c(O)c1)[C@@H](O)C2` as the compound, how does the “activation (PDE inhibition)” value read?
A: 6.1%
